Laboratory results as given in PubChem BioAssay (EPA / NIEHS).
Calls of active or inactive are those of the source. The calls were made as follows: active = hit-call score of the fitted dose curve at least 0.9, where 1 is the maximum; inactive = score below 0.9.

Read-out: UDP glucuronosyltransferase (UGT1A6), UGT1A6 (gene 54578)
Assay: LTEA_HepaRG_UGT1A6: Life Technologies and Expression Analysis (LTEA) Assay for UDP glucuronosyltransferase (UGT1A6) using HepaRG (AID 2283539)
Settings: mRNA level, 48 h; actives raise or lower the signal
Description: LTEA_HepaRG is a cell based, multiplexed-readout assay that uses HepaRG, a human liver cell line, with measurements taken at 48 hours after chemical dosing on a 96-well plate.LTEA_HepaRG_UGT1A6 is one of 102 assay component(s) measured in the LTEA HepaRG cell culture assay. It is a marker of NR mediated metabolism.Data from the assay component LTEA_HepaRG_UGT1A6 was analyzed into 1 endpoint. This assay endpoint, LTEA_HepaRG_UGT1A6, was analyzed with bidirectional fitting relative to DMSO as the negative control and baseline of activity. Using a type of inducible reporter, measures of mRNA induction for gain or loss-of-signal activity can be used to understand regulation of transcription factor activity. To generalize the intended target to other relatable targets, this assay endpoint is annotated to the transferase intended target family, where the subfamily is glucuronosyltransferase.
A total of 1060 chemcials from the ToxCast library were tested in eight-point concentration-response experiments. Cell culture and cytotoxicity assays were conducted at Thermo Fisher Scientific's Custom Services facility (Madison, WI). A single lot of human HepaRG cells (Thermo Fisher Scientific, Frederick, MD) was used for the cell culture experiments. 96-well format collagen type I coated plates of human HepaRG cells were prepared using established methods. Briefly, cryopreserved HepaRG cells were thawed, plated at a density of approximately 100,000 cells/well in HepaRG Thaw, Plate, and General Purpose media (HPRG770, Thermo Fisher Scientific), and incubated for 48 hours. 0.5% DMSO was selected as vehicle control to balance the requisite need of DMSO in HepaRG cultures to maintain differentiation (for example, baseline metabolism, proportions of hepatocytes vs. cholangiocytes), while enabling further hepatic receptor pathway activation (for example, PXR and CAR) in response to chemical exposure. 48 hours after plating, the culture medium was replaced with HepaRG Serum-Free Incudtion Media. Cells were exposed to each test chemical in duplicate and maintained in CO2 incubators for another 48 hours. Chemical plates were thawed to room temperature and 200x concentrations of treatment groups were prepared. 8-point conentration-reponse curves were made with the highest exposure at 100 uM, followed by half-log dilutions, all in 0.5% DMSO. Each test plate contained variouse controls, induction positive controls (1mM phenobarbital), cytotoxicity positive controls ([…] aflatoxin B1), vehicle controls (0.5% DMSO), and total lysis controls (0.5% DMSO). Cell morphology images were taken using an Essen IncuCyte FLR automated microscope, with six 96-well plates imaged in about 24 minutes. Images were captured and exported and JPEG files. Spent culture media was transfered to black-well plates for the LDH assay, and remaining media was sorted at -80 C for later use. Cells were treated with RLT buffer and frozen until shipped for gene expression analysis. Total RNA was isolated from the cell suspension in 75 uL of Buffer RLT (Qiagen, Germantown, MD 20874) by Quintiles/Expression Analysis (Durham, NC) using a custom isolation procedure. Total RNA from each plate well was transferred to a preamplification plate. Fluidigm's 96.96 Dynamic ArrayTM (Fluidigm, Amsterdam, the Netherlands) technology was used for gene expression analyses by quantitative reverse transcription polymerase chain reaction (qRT-PCR, performed by Quintiles/Expression Analysis, Durham, NC)89. Standard TaqManTM Assays (Applied Biosystems/ThermoFisher Scientific, Foster City, CA) were used to assess the expression of 93 genes selected based on their selectivity and sensitivity to important hepatic receptors known to be modulated by environmental chemicals; importance in human hepatocyte functionality; and hepatotoxicity. […]

Row | Structure (SMILES) | outcome | AC50
1 | COC(=O)CC(=O)OC | inactive | 
2 | CCNc1ccccc1 | inactive | 
3 | CC(C)c1cccc(C(C)C)c1N1C(=O)c2ccc(O)cc2C1=O | inactive | 
4 | O=C(O)c1cccc(Oc2ccccc2)c1 | inactive | 
5 | COC(=O)c1ccccc1O | inactive | 
6 | CC(C)CCCCCCCOC(=O)CCCCC(=O)OCCCCCCCC(C)C | inactive | 
7 | COC(=O)c1c(Cl)c(Cl)c(C(=O)OC)c(Cl)c1Cl | inactive | 
8 | CCOC(=O)COc1ccc2c(c1)CC(NCC(O)c1cccc(Cl)c1)CC2 (stereo not given) | inactive | 
9 | CCn1nc(Cc2ccccc2)cc1C1CCN(C[C@H]2C[C@H](N(C)[C@@H](C(=O)O)C(C)C)C[C@@H]2c2cccc(F)c2)CC1 | inactive | 
10 | CNS(=O)(=O)c1cc(C(=O)N2CCC(CCN3C4CCC3CC(n3c(C)nc5ccccc53)C4)(c3cccc(F)c3)CC2)c(Cl)cc1F (stereo not given) |  | 50 µM (active)
11 | C1=CCCC=CCCC=CCC1 | inactive | 
12 | CCOCCOCCOCCO | inactive | 
13 | CCc1cc(SCc2sc(-c3ccc(C(F)(F)F)cc3)nc2CN2CCN(c3ccc(OC)cc3)CC2)ccc1OCC(=O)O |  | 7.77 µM (active)
14 | Cc1[nH]cnc1C[C@H]1CCc2c(C)c3ccccc3n2C1=O |  | 33.5 µM (active)
15 | CCOC(=O)CC(CC(=O)OCC)(OC(C)=O)C(=O)OCC | inactive | 
16 | O=C(NS(=O)(=O)/C=C/c1ccccc1)c1ccc(F)cc1Cl | inactive | 
17 | CCCCCCCCCCCCc1ccccc1 | inactive | 
18 | CC(C)CC(C)(O)C#CC(C)(O)CC(C)C (stereo not given) | inactive | 
19 | Nc1cccc(N)c1 | inactive | 
20 | CC[C@H]1CC[C@H](NCc2cc3c(cc2OC)[C@H]2C[C@H]2C(=O)N3C)[C@H](c2ccccc2)N1 | inactive | 

Row | Structure (SMILES) | outcome | AC50
21 | On1ccccc1=S | inactive | 
22 | Cn1cnc([N+](=O)[O-])c1Sc1ncnc2nc[nH]c12 |  | 3.9 µM (active)
23 | Nc1ccc(Nc2ccccc2)cc1 | inactive | 
24 | O=C(O)CC(O)C(=O)O (stereo not given) | inactive | 
25 | Cc1ccc(O)cc1 | inactive | 
26 | Fc1ccccc1[C@@H](F)COC1CCC(Nc2ncnc3[nH]ncc23)CC1 (stereo not given in full) |  | 50 µM (active)
27 | CCCCC(CC)COC(=O)c1ccc(C(=O)OCC(CC)CCCC)cc1 (stereo not given) | inactive | 
28 | CCCCCCCCCCCCCCCO | inactive | 
29 | COCCOCCOCCOC | inactive | 
30 | CC(C)=CCCC(C)CCO (stereo not given) | inactive | 
31 | COCCOc1cc2cc(C(=O)NC3CCN(C(C)C)CC3)n(CC(=O)Nc3ccc(Cl)cn3)c2cn1 | inactive | 
32 | CCCCCCCCO | inactive | 
33 | CCCCC(CC)COC(=O)CCCCCCCCC(=O)OCC(CC)CCCC (stereo not given) | inactive | 
34 | CC[C@H](C)C(=O)O[C@H]1C[C@@H](C)C=C2C=C[C@H](C)[C@H](CC[C@@H]3C[C@@H](O)CC(=O)O3)[C@H]21 | inactive | 
35 | COc1ccc2sc(C(=O)Nc3nnn[nH]3)c(OC(C)C)c2c1 |  | 50 µM (active)
36 | O=c1[nH]c2ccc(S(=O)CCN3CCC(Cc4ccc(F)cc4)CC3)cc2o1 (stereo not given) | inactive | 
37 | Cc1c(-c2cccnc2)c2ccccc2n1CCCCC(=O)O | inactive | 
38 | CCCC(=O)OCC | inactive | 
39 | CCC(C)(C)C(=O)O[C@H]1C[C@@H](C)C=C2C=C[C@H](C)[C@H](CC[C@@H]3C[C@@H](O)CC(=O)O3)[C@H]21 | inactive | 
40 | Cc1ccc(S(=O)(=O)O)cc1C | inactive | 
